Reference: PubChem BioAssay (NCATS)
Records with an inconclusive call do not appear. Activity calls are given as the source filed them. The call rests on the fitted dose curve; in most records, active means well fitted curve in the direction sought with a large enough effect; inconclusive means small, poorly fitted or top-dose-only effect, or another doubt; inactive means no such curve, though single readings can be large; an effect the other way counts as inactive or inconclusive.

Tests used:
[1] = KB-3-1 Cancer Cell Toxicity qHTS against the NCATS CANVASS Library (AID 1347366); details: KB-3-1 viability, CellTiter-Glo luminescence, 72 h; at 15.4 µM (top of the series); further: nearly all actives have a fitted effect of over 75% in size
From the text: Natural products and their derivatives continue to be wellsprings of nascent therapeutic potential. However, many laboratories have limited resources for biological evaluation, leaving their previously isolated or synthesized compounds largely or completely untested. To address this issue, the Canvass library of natural products was assembled (https://tripod.nih.gov/canvass), in collaboration with academic and industry researchers, for quantitative high-throughput screening (qHTS) across a diverse set of cell-based and biochemical assays. The pure (>85% purity by liquid chromatography/mass spectrometry [LC/MS]) Canvass library of 346 natural products were submitted by 45 academic laboratories and companies around the world. We collected pure natural products to circumvent deconvolution and structure elucidation due to time and resource limitations. The library was formatted into 1536-well plates and evaluated in 50 qHTS (in an 11-pnt concentration series) bioassays with broad scope of disease-relevant mechanisms. The resulting data set from 50 different assays was then systematically analyzed to identify overall trends and specific natural products with interesting biological activities. […]
Cancer Cell Toxicity qHTS protocol 1. […] Luminescence signal was acquired via the ViewLux plate reader (PerkinElmer) using a clear emission filter, 1 sec exposure, and 1x binning settings.

[2] = qHTS for ATAD5 Agonist screened against the NCATS CANVASS Library (AID 1347367); details: HEK293T ATAD5-luciferase reporter, luminescence, 16 h; series mostly up to 15.4 µM;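 further: luciferase reporter driven by ATAD5 which rises upon DNA damage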
Summary of the method: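 Luciferase reporter under ATAD5 control, stably integrated in HEK293T cells (2000/well). Compounds (11 points) incubated 16 h at 37C; viability read first by CellTiter-Fluor, then luminescence reporting ATAD5 activation. MMS positive control.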

[3] = G06 Cancer Cell Toxicity qHTS against the NCATS CANVASS Library (AID 1347368); details: G06 dog glioma cells, viability ATP luminescence, 72 h; series mostly up to 15.4 µM; further: nearly all actives have a fitted effect of over 60% in size
Summary of the method: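 Viability measured by CellTiterGlo ATP luminescence after 72 hr at 37C, 5% CO2. Canine G06 glioma cells plated at 500/well. Compounds tested as 11-point qHTS titrations.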

[4] = MCF7 Cancer Cell Toxicity qHTS against the NCATS CANVASS Library (AID 1347369); details: MCF7 viability, ATP luminescence (CellTiter-Glo), 72 h; at 15.3 µM (top of the series)
From the text: Natural products and their derivatives continue to be wellsprings of nascent therapeutic potential. However, many laboratories have limited resources for biological evaluation, leaving their previously isolated or synthesized compounds largely or completely untested. To address this issue, the Canvass library of natural products was assembled (https://tripod.nih.gov/canvass), in collaboration with academic and industry researchers, for quantitative high-throughput screening (qHTS) across a diverse set of cell-based and biochemical assays. The pure (>85% purity by liquid chromatography/mass spectrometry [LC/MS]) Canvass library of 346 natural products were submitted by 45 academic laboratories and companies around the world. […] The library was formatted into 1536-well plates and evaluated in 50 qHTS (in an 11-pnt concentration series) bioassays with broad scope of disease-relevant mechanisms. The resulting data set from 50 different assays was then systematically analyzed to identify overall trends and specific natural products with interesting biological activities. […] This assay uses ATP (luminescence) content to measure the cytotoxiciy of compounds on MCF7 human breast cancer cell line. […]
Cancer Cell Toxicity qHTS protocol: MCF7 cell line 1. […] Luminescence signal was acquired via the ViewLux plate reader (PerkinElmer) using a clear emission filter, 2 sec exposure, and 1x binning settings.

[5] = qHTS for ATAD5 Antagonist screened against the NCATS CANVASS Library (AID 1347370); details: HEK293T-ATAD5-luc, 5-FUrd stimulated, luminescence, 16 h; series mostly up to 15.4 µM;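 further: HEK293T cells carrying an ATAD5 luciferase reporter co-treated with 10 µM 5-fluorouridine; nearly all actives have a fitted effect of over 65% in size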
From the text: Natural products and their derivatives continue to be wellsprings of nascent therapeutic potential. However, many laboratories have limited resources for biological evaluation, leaving their previously isolated or synthesized compounds largely or completely untested. To address this issue, the Canvass library of natural products was assembled (https://tripod.nih.gov/canvass), in collaboration with academic and industry researchers, for quantitative high-throughput screening (qHTS) across a diverse set of cell-based and biochemical assays. […] The library was formatted into 1536-well plates and evaluated in 50 qHTS (in an 11-pnt concentration series) bioassays with broad scope of disease-relevant mechanisms. The resulting data set from 50 different assays was then systematically analyzed to identify overall trends and specific natural products with interesting biological activities. […] Luminescence intensity is proportional to ATAD5 expression. […]
ATAD5 Agonist assay protocol: 1. […] A first readout of fluorescence signal was acquired via the ViewLux (PerkinElmer) plate reader using filter sets for AFC (380-400nmEx/505Em) and 1 second exposure setting. […] 8.#A second readout of luminescence signal was acquired via the ViewLux plate reader using a clear emission filter, 10 second exposure setting.

[6] = J3T Cancer Cell Toxicity qHTS against the NCATS CANVASS Library (AID 1347371); details: J3T dog glioma viability, ATP luminescence, 72 h; series mostly up to 15.4 µM;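 further: J3T is a canine glioma cancer cell line seeded at 500 cells per well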
Summary of the method: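 Cytotoxicity read as CellTiterGlo ATP luminescence after 72 h incubation (37C, 5% CO2) of J3T canine glioma cells (500/well) with an 11-point compound series.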

[7] = target: Nuclear receptor subfamily 1 group I member 3 (Homo sapiens) (UniProt Q14994); assay: qHTS for Constitutive Androstane Receptor (CAR) Antagonist screened against the NCATS CANVASS Library (AID 1347372); details: HepG2-hCAR-CYP2B6 luciferase, CITCO-stimulated antagonist mode; series mostly up to 15.4 µM;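 further: cells stimulated with 50 nM CITCO agonist so inhibition reflects antagonism; luciferase from CYP2B6 promoter reporter driven by hCAR in HepG2 cells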
Chain of Nuclear receptor subfamily 1 group I member 3 (Homo sapiens) (Q14994 whole entry, looked up): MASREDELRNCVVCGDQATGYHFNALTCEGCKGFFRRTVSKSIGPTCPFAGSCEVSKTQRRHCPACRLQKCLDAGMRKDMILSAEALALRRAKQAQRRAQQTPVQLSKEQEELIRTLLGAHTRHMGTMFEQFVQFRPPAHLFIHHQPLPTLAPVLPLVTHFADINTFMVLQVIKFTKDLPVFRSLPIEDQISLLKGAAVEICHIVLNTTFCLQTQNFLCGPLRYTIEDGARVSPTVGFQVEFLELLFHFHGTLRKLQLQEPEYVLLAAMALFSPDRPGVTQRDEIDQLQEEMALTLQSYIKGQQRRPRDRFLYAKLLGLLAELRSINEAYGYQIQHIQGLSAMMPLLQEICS
Summary of the method: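 Cells were seeded and left 4hr to attach, then received compound at 11 concentrations and 50 nM CITCO. Following 24hr incubation, fluorescence viability and luciferase luminescence were read sequentially.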

[8] = target: Nuclear receptor subfamily 1 group I member 3 (Homo sapiens) (UniProt Q14994); assay: qHTS for Constitutive Androstane Receptor (CAR) Agonist screened against the NCATS CANVASS Library (AID 1347373); details: HepG2-hCAR-CYP2B6 luciferase reporter, ONE-Glo luminescence; series mostly up to 15.4 µM;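 further: every well also contained 1.5 µM PK11195 alongside the test compound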
From the text: Natural products and their derivatives continue to be wellsprings of nascent therapeutic potential. However, many laboratories have limited resources for biological evaluation, leaving their previously isolated or synthesized compounds largely or completely untested. To address this issue, the Canvass library of natural products was assembled (https://tripod.nih.gov/canvass), in collaboration with academic and industry researchers, for quantitative high-throughput screening (qHTS) across a diverse set of cell-based and biochemical assays. […] The library was formatted into 1536-well plates and evaluated in 50 qHTS (in an 11-pnt concentration series) bioassays with broad scope of disease-relevant mechanisms. The resulting data set from 50 different assays was then systematically analyzed to identify overall trends and specific natural products with interesting biological activities. […]
Material: A double-stable (hCAR and CYP2B6-2.2kb) transfected cell line, derived from human hepatoma (HepG2) cells, was utilized for the duration of the quantitative high-throughput screens. […] A first readout of fluorescence signal was acquired via the ViewLux (PerkinElmer) plate reader using a FITC dichroic mirror, excitation 405/10 nm filter, and emission 540/25 nm filter; and using 65 light energy, 1 second exposure, and 2x binning settings. […]

[9] = qHTS for Hypoxia signaling pathway (HIF-1) antagonists against the NCATS CANVASS Library (AID 1347374); details: HRE-bla ME-180 cells, HIF-1 beta-lactamase reporter, CoCl2; series mostly up to 12.8 µM;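 further: HRE-bla ME-180 cells stimulated with cobalt chloride to stabilize HIF-1alpha; nearly all actives have a fitted effect of over 60% in size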
Summary of the method: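 Antagonism scored as loss of CoCl2-driven (60 uM stock added) HRE beta-lactamase signal, read by CCF4 FRET at 460/530 nm. Compounds were tested in an 11-point series on ME-180 reporter cells for 17 hrs at 37C, with parallel CellTiter-Glo cytotoxicity.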

[10] = qHTS for Hypoxia signaling pathway (HIF-1) agonists against the NCATS CANVASS Library (AID 1347375); details: HRE-bla ME-180 cells, HIF-1 beta-lactamase reporter, 17 h; series mostly up to 12.8 µM
Summary of the method: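 Beta-lactamase reporter under HRE control in ME-180 cells; compounds (11-point qHTS series) added after 5 hrs plating, then 17 hrs at 37C. FRET substrate read after 2 hr; same-well CellTiter-Glo luminescence gave viability and normalization.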

Measured: outcome

C[C@@H]1O[C@@H](OC[C@H]2O[C@@H](Oc3c(-c4ccc(O)c(O)c4)oc4cc(O)cc(O)c4c3=O)[C@H](O)[C@@H](O)[C@@H]2O)[C@H](O)[C@H](O)[C@H]1O
inactive: all assays above
